# How the values were obtained:
# Experiment in all cases: yeast three-hybrid, YBZ-1, SC-Leu-His + 0.5 mM 3-AT, 4 days
# Details in all cases: tags: N-Gal4 AD-HA kept; label: inside an RPR1-promoter hybrid RNA with tandem MS2 sites; ssRNA
# [1] = molecular target: PUM1 PUF domain R4-WAV (Homo sapiens, UniProt Q14671 828-1176, N971W;H972A;Q975V)
# Procedure, shortened: (§1)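 Pumilio-1 PUF domain libraries, randomized at the three base-contacting residues of each repeat, were co-expressed with matching RNA elements from a centromeric plasmid in strain YBZ-1, which carries a LexA–MS2 coat fusion and a HIS3 reporter. Transformants grew for four days on SC-Leu (input) or on SC-Leu-His + 0.5 mM 3-AT (selection), and the repeat regions were PCR-amplified and Illumina-sequenced. The interaction score is the log change in variant frequency from input to selection. That logarithm is base 2, with a pseudocount of 1 where a variant was absent.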
# [2] = molecular target: PUM1 PUF domain R2-MWG (Homo sapiens, UniProt Q14671 828-1176, N899M;Y900W;Q903G)
# Procedure, shortened: as §1
# [3] = molecular target: PUM1 PUF domain R5-LHI (Homo sapiens, UniProt Q14671 828-1176, C1007L;R1008H;Q1011I)
# Procedure, shortened: as §1
# [4] = molecular target: PUM1 PUF domain R2-SWF (Homo sapiens, UniProt Q14671 828-1176, N899S;Y900W;Q903F)
# Procedure, shortened: as §1
# [5] = molecular target: PUM1 PUF domain R4-AHV (Homo sapiens, UniProt Q14671 828-1176, N971A;Q975V)
# Procedure, shortened: as §1
# [6] = molecular target: PUM1 PUF domain R4-PYF (Homo sapiens, UniProt Q14671 828-1176, N971P;H972Y;Q975F)
# Procedure, shortened: as §1
# [7] = molecular target: PUM1 PUF domain R5-RYP (Homo sapiens, UniProt Q14671 828-1176, C1007R;R1008Y;Q1011P)
# Procedure, shortened: as §1
# [8] = molecular target: PUM1 PUF domain R5-NGR (Homo sapiens, UniProt Q14671 828-1176, C1007N;R1008G;Q1011R)
# Procedure, shortened: as §1
# [9] = molecular target: PUM1 PUF domain R3-MRW (Homo sapiens, UniProt Q14671 828-1176, C935M;Q939W)
# Procedure, shortened: as §1
# [10] = molecular target: PUM1 PUF domain R3-RSR (Homo sapiens, UniProt Q14671 828-1176, C935R;R936S;Q939R)
# Procedure, shortened: as §1
# Sequence of PUM1 PUF domain R4-WAV (Q14671 828-1176 N971W/H972A/Q975V): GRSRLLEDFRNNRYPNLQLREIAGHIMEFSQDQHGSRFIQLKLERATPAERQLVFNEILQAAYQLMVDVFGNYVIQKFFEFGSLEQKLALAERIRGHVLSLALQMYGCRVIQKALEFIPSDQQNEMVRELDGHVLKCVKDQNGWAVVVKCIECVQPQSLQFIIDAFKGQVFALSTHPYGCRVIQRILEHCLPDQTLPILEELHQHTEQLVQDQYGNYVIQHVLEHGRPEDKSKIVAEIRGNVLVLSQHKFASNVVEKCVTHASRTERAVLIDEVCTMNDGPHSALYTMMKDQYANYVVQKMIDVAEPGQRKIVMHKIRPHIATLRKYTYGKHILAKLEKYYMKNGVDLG
sequence,measurement,setting,value
GGCUAGAACUAGUGGAUCCCCCGGCGCCCGGCGGCUCGAGCCCGGGUAAGUGUACAUAGUCUGCAUGCCGCCGGGCGCCAUGCCUGCAGGUCGACUCUAGAAAACAUG,binding signal,[1],2.23 log2 enrichment (interaction score)
GGCUAGAACUAGUGGAUCCCCCGGCGCCCGGCGGCUCGAGCCCGGGUAAGUGUAAAGAGUCUGCAUGCCGCCGGGCGCCAUGCCUGCAGGUCGACUCUAGAAAACAUG,binding signal,[2],3.95 log2 enrichment (interaction score)
GGCUAGAACUAGUGGAUCCCCCGGCGCCCGGCGGCUCGAGCCCGGGUAAGUGUUAAUAGUCUGCAUGCCGCCGGGCGCCAUGCCUGCAGGUCGACUCUAGAAAACAUG,binding signal,[3],3.78 log2 enrichment (interaction score)
GGCUAGAACUAGUGGAUCCCCCGGCGCCCGGCGGCUCGAGCCCGGGUAAGUGUAAAAAGUCUGCAUGCCGCCGGGCGCCAUGCCUGCAGGUCGACUCUAGAAAACAUG,binding signal,[2],1.87 log2 enrichment (interaction score)
same,binding signal,[4],2.22 log2 enrichment (interaction score)
GGCUAGAACUAGUGGAUCCCCCGGCGCCCGGCGGCUCGAGCCCGGGUAAGUGUAAAUAGUCUGCAUGCCGCCGGGCGCCAUGCCUGCAGGUCGACUCUAGAAAACAUG,binding signal,[5],4.52 log2 enrichment (interaction score)
same,binding signal,[6],7.96 log2 enrichment (interaction score)
same,binding signal,[1],2.33 log2 enrichment (interaction score)
same,binding signal,[7],2.37 log2 enrichment (interaction score)
same,binding signal,[4],1.61 log2 enrichment (interaction score)
GGCUAGAACUAGUGGAUCCCCCGGCGCCCGGCGGCUCGAGCCCGGGUAAGUGUCAAUAGUCUGCAUGCCGCCGGGCGCCAUGCCUGCAGGUCGACUCUAGAAAACAUG,binding signal,[8],2.58 log2 enrichment (interaction score)
same,binding signal,[3],0.32 log2 enrichment (interaction score)
GGCUAGAACUAGUGGAUCCCCCGGCGCCCGGCGGCUCGAGCCCGGGUAAGUGUAAGUAGUCUGCAUGCCGCCGGGCGCCAUGCCUGCAGGUCGACUCUAGAAAACAUG,binding signal,[9],5.09 log2 enrichment (interaction score)
GGCUAGAACUAGUGGAUCCCCCGGCGCCCGGCGGCUCGAGCCCGGGUAAGUGUAUAUAGUCUGCAUGCCGCCGGGCGCCAUGCCUGCAGGUCGACUCUAGAAAACAUG,binding signal,[1],5.71 log2 enrichment (interaction score)
GGCUAGAACUAGUGGAUCCCCCGGCGCCCGGCGGCUCGAGCCCGGGUAAGUGUAAUUAGUCUGCAUGCCGCCGGGCGCCAUGCCUGCAGGUCGACUCUAGAAAACAUG,binding signal,[10],3.41 log2 enrichment (interaction score)
same,binding signal,[9],2.07 log2 enrichment (interaction score)
